Screening results deposited in PubChem BioAssay by NMMLSC.
Most compounds without a hit are left out; they make up all but 1.2% or so of the library.
QS inhibitor: blocks AIP-induced quorum sensing reporter in S. aureus; 24,000 tested, 0.3% active; inhibition, % at 2 µM; S. aureus RN6390 RNAIII-GFP reporter, flow cytometry 3 h;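 active = share of bacteria positive for the green fluorescent reporter and its mean brightness both inhibited by 50% or more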
FPRL1 binder: binds the human formylpeptide receptor-like-1 FPRL1. FPRL1-expressing cells, fluorescent ligand binding inhibition, flow cytometry. inhibition, % (concentration not given with the values). 24,000 tested, 0.3% active. AID 441
FPR ligand: ligands of human FPR, also counter-screen for FPRL1 ligands | 24,000 tested, 0.74% active | FPR-expressing cells, fluorescent ligand binding, flow cytometry | AID 440 | inhibition, % (no concentration beside the values) | P21462
Target sequence (P21462 whole entry, looked up): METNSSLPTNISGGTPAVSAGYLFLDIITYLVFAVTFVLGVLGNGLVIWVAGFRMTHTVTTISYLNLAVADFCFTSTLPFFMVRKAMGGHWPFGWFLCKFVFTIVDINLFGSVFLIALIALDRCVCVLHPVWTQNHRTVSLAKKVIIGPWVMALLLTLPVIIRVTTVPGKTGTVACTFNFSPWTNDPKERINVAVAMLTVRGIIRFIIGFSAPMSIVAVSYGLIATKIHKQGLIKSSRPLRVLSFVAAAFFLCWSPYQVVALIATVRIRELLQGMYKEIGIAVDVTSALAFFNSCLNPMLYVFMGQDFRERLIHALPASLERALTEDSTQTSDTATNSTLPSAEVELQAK
Large screens that a line does not name were inactive. Rule as the data show it, unless noted: active = inhibition above about 30%; inconclusive = no clear call, values can overlap the other calls; inactive = below that.

CCc1ccc2[nH]c(=O)c(CN(CCCN3CCOCC3)C(=O)Nc3ccc(F)cc3)cc2c1	QS inhibitor 93 (no result: FPRL1 binder, FPR ligand)
c1ccc(-c2ccc(C(c3ccccc3)n3ccnc3)cc2)cc1 (stereo not given)	QS inhibitor 58
Cc1cc(O)c(NC(=O)c2ccc(Br)o2)cc1C	none
CCOC(=O)C1=C(N)c2ccccc2CC1C(C)C (stereo not given)	none
CCOC(=O)Cn1c(=O)oc2cc(S(=O)(=O)Nc3cc(OCC)ccc3OCC)ccc21	none
Cn1c(=O)n(CCc2ccccc2)c(=O)c2c1nc1n2CCN1Cc1ccco1	QS inhibitor 96
C=CCOc1ccc(C2C(C(=O)c3cccs3)=C(O)C(=O)N2c2nnc(C)s2)cc1 (stereo not given)	FPR ligand 43 (no result: QS inhibitor)
C=CCn1c(NC(=O)c2ccccc2Cl)c(C#N)c2nc3ccccc3nc21	none (no result: QS inhibitor)
CC(C)C(C(=O)Nc1ccc2c(c1)OCO2)N1C(=O)c2ccccc2C1=O (stereo not given)	none
CCc1c(C)nc(SCC(=O)Nc2ccc(Br)cc2)[nH]c1=O	QS inhibitor 80
CCOc1ccc(-c2cc3nc(C4CCN(C(=O)OC(C)(C)C)CC4)c(C(=O)O)cn3n2)cc1	none
Cn1cc(CC(=O)Nc2cccc(C#N)c2)c2ccccc21	none
O=C(Nc1ccc(F)cc1)N(CCCN1CCOCC1)Cc1cc2cc3c(cc2[nH]c1=O)OCO3	none
Cc1nnc(SCc2cnc(-c3ccccc3)o2)[nH]c1=O	FPRL1 binder 52, FPR ligand 63
COc1cccc(N2C(=O)C3ON(c4ccccc4)C(c4cccs4)C3C2=O)c1 (stereo not given)	FPR ligand 39
Cc1ccc(C)c(Cn2c(=O)c3c(nc4n3CCN4Cc3ccco3)n(C)c2=O)c1	none
Cc1ccc2oc(C(=O)Nc3c(C)n(C)n(-c4ccccc4)c3=O)c(C)c2c1	none
Cc1sc(NC(=O)C2CCCCC2C(=O)O)c(C(N)=O)c1-c1ccc(C(C)(C)C)cc1 (stereo not given)	FPR ligand 49 (no result: QS inhibitor)
CCC(SC1=Nc2ccccc2C2=NC(CC(C)C)C(=O)N12)C(=O)Nc1ccc2c(c1)OCO2 (stereo not given)	FPR ligand 58
C=CCn1c(SCc2nc(N)nc(N3CCCCC3)n2)nnc1-c1ccco1	none
Cc1nnc(SCC(C)C)[nH]c1=O	none
CC(C)(C)NC(=O)c1ccc2c(c1)N(CC(=O)N1CCN(c3ccc(F)cc3)CC1)C(=O)C(C)(C)O2	none (no result: FPRL1 binder, FPR ligand)
c1ccc(-c2nc(N3CCCCCC3)nc(-n3ccnc3)n2)cc1	none
Cc1ccc(C2C(C(=O)c3ccco3)=C(O)C(=O)N2c2nnc(C)s2)cc1 (stereo not given)	none (no result: QS inhibitor)
COc1ccc(C2C(C(=O)c3cccs3)=C(O)C(=O)N2c2nnc(C)s2)cc1OC (stereo not given)	FPR ligand 36 (no result: QS inhibitor)
N#Cc1c(N)n(CCNC(=O)c2cccs2)c2nc3ccccc3nc12	none
Nc1c(C(O)(C(F)(F)F)C(F)(F)F)ccc2ccccc12	QS inhibitor 63
CCOc1cccc(C(=O)N(Cc2ccc(F)cc2)C2CCS(=O)(=O)C2)c1 (stereo not given)	none
Cc1cc(=O)n2[nH]cc(C(=O)O)c2n1	none (no result: QS inhibitor, FPR ligand)
O=C1C2ON(c3ccccc3)C(c3cccnc3)C2C(=O)N1c1ccccc1 (stereo not given)	none
Cc1sc(NC(=O)C2CCCCC2C(=O)O)c(C(N)=O)c1-c1ccccc1 (stereo not given)	none (no result: QS inhibitor)
CCN(CC)CCCN1C(=O)C(=O)/C(=C(/O)c2ccc3c(c2)CC(C)O3)C1c1cccnc1 (stereo not given)	none (no result: QS inhibitor)
CCOC(=O)Cn1c(=O)oc2cc(S(=O)(=O)Nc3ccc(N(CC)CC)cc3C)ccc21	QS inhibitor 90, FPRL1 binder inconclusive
COc1ccc(CN(C(=O)c2ccccc2OC)C2CCS(=O)(=O)C2)cc1 (stereo not given)	FPRL1 binder 51, FPR ligand 51
CCOC(=O)Cn1c(=O)oc2cc(S(=O)(=O)NCCc3ccc(OCC)c(OCC)c3)ccc21	none
Cc1nnc(SCC(=O)Nc2ccc(Br)cn2)[nH]c1=O	none
O=C(Nc1ccc(Nc2ccccc2)cc1)c1ccc(Br)o1	FPRL1 binder 34 (no result: QS inhibitor)
COc1ccc(C2C(C(=O)c3cccs3)=C(O)C(=O)N2c2nncs2)cc1 (stereo not given)	none (no result: QS inhibitor)
CCOc1ccc(CCNC(=O)c2cc3sccc3n2C)cc1OCC	none
COc1ccc(-c2cc3nc(C)c(CCC(=O)N4CCCCC4)c(C)n3n2)c(OC)c1	none
CCOC(=O)N1CCC(N2C(=O)c3ccccc3C2Nc2ccc(Cl)cn2)CC1 (stereo not given)	none
Cc1ccc(C)c(-n2nnnc2SCC(=O)NCCC2=CCCCC2)c1	none
CCCCn1c(NC(C)=O)c(C#N)c2nc3ccccc3nc21	FPR ligand 66 (no result: QS inhibitor)
C=CCn1c(NC(=O)c2ccccc2)c(C#N)c2nc3ccccc3nc21	FPRL1 binder 32, FPR ligand inconclusive (no result: QS inhibitor)
